{"source": "the antibiotic and cytotoxicity screens of Wong et al. (2023)", "note": "The campaign covered roughly 39,000 compounds. About 1,500 (3.8%) were called active. Many of the other results were omitted from the sample, so actives are more common in it than they were.", "data": [{"tested_on": "HSkMC (human skeletal muscle cells)", "experiment": "cytotoxicity call (relative viability < 0.9)", "conditions": "10 µM", "values": [{"smiles": "COc1ccccc1C#Cc1ccc2c(c1)O[C@@H](CN(C)Cc1cncnc1)[C@@H](C)CN([C@@H](C)CO)S2(=O)=O", "cytotoxicity call": "inactive"}, {"smiles": "O=C1O[C@@H](c2ccccc2)[C@@H](c2ccccc2)N2[C@@H](c3ccc(O)cc3)[C@]3(C(=O)Nc4ccccc43)[C@@H](C(=O)NC[C@H](O)c3ccccc3)[C@H]12", "cytotoxicity call": "inactive"}, {"smiles": "COc1ccc(S(=O)(=O)Nc2ccc3c(c2)C(=O)N([C@@H](C)CO)C[C@H](C)[C@@H](CN(C)Cc2ccc(Cl)c(Cl)c2)OCCCC[C@H](C)O3)cc1", "cytotoxicity call": "inactive"}, {"smiles": "C[C@H]1CN([C@@H](C)CO)C(=O)c2cc(NS(=O)(=O)c3ccc(F)cc3)ccc2O[C@@H]1CN(C)Cc1ccc(-c2ccccc2)cc1", "cytotoxicity call": "inactive"}, {"smiles": "C[C@@H]1CN([C@@H](C)CO)C(=O)c2cc(NC(=O)Nc3ccc(C(F)(F)F)cc3)ccc2O[C@H]1CN(C)Cc1ccc(Cl)c(Cl)c1", "cytotoxicity call": "inactive"}, {"smiles": "COc1ccccc1C#Cc1ccc2c(c1)O[C@H](CN(C)Cc1cncnc1)[C@@H](C)CN([C@H](C)CO)S2(=O)=O", "cytotoxicity call": "inactive"}, {"smiles": "COC(=O)C1=C(C)NC(C)=C(C(=O)OCCN(C)Cc2ccccc2)C1c1cccc([N+](=O)[O-])c1.Cl", "note": "(centres undefined)", "cytotoxicity call": "inactive"}, {"smiles": "C[C@@H]1CN([C@@H](C)CO)C(=O)c2cc(NC(=O)CCCN(C)C)ccc2O[C@@H](C)CCCCO[C@H]1CN(C)CC1CCCCC1", "cytotoxicity call": "inactive"}, {"smiles": "C[C@@H]1CNC[C@H](C)N1", "cytotoxicity call": "inactive"}, {"smiles": "C[C@H](CO)N1C[C@H](C)[C@@H](CN(C)Cc2ccccc2)OCCCC[C@H](C)Oc2ccc(NC(=O)Nc3ccc(F)cc3)cc2C1=O", "cytotoxicity call": "inactive"}, {"smiles": "C[C@H]1CCCCO[C@H](CN(C)Cc2ccc(C(F)(F)F)cc2)[C@@H](C)CN([C@@H](C)CO)C(=O)c2cc(NC(=O)Nc3ccccc3)ccc2O1", "cytotoxicity call": "active"}, {"smiles": "Cc1ccc(S(=O)(=O)Nc2ccc3c(c2)C(=O)N([C@H](C)CO)C[C@@H](C)[C@@H](CN(C)Cc2ccc(C(F)(F)F)cc2)OCCCC[C@H](C)O3)cc1", "cytotoxicity call": "inactive"}, {"smiles": "CC(C)NC(=O)N(C)C[C@H]1Oc2c(NS(=O)(=O)c3ccc(Cl)cc3)cccc2C(=O)N([C@@H](C)CO)C[C@H]1C", "cytotoxicity call": "inactive"}, {"smiles": "C[C@@H]1CN([C@H](C)CO)C(=O)c2cc(NC(=O)Nc3ccc(F)cc3)ccc2O[C@@H]1CN(C)Cc1ccc(C(=O)Nc2ccccc2N)cc1", "cytotoxicity call": "inactive"}, {"smiles": "CC1OC(OC2C(O)CC(OC3C(O)CC(OC4CCC5(C)C(CCC6C5CC(O)C5(C)C(C7=CC(=O)OC7)CCC65O)C4)OC3C)OC2C)CC(O)C1O", "note": "(centres undefined)", "cytotoxicity call": "active"}, {"smiles": "CN1CCN(C(=O)C[C@@H]2CC[C@H](NC(=O)Cc3ccccn3)[C@@H](CO)O2)CC1", "cytotoxicity call": "inactive"}, {"smiles": "CN1CCN(C(=O)C[C@@H]2C=C[C@H](NS(=O)(=O)c3cccc(F)c3)[C@H](CO)O2)CC1", "cytotoxicity call": "inactive"}, {"smiles": "C[C@@H]1CN([C@H](C)CO)C(=O)c2cc(NC(=O)Nc3ccc4c(c3)OCO4)ccc2O[C@@H]1CN(C)Cc1ccc(C(F)(F)F)cc1", "cytotoxicity call": "active"}, {"smiles": "C[C@@H]1CN([C@@H](C)CO)C(=O)c2cc(NC(=O)Nc3ccccc3)ccc2O[C@@H](C)CCCCO[C@@H]1CN(C)C(=O)Cc1ccccc1", "cytotoxicity call": "inactive"}, {"smiles": "Cc1ccc(S[C@]2(C(=O)NCCN3CCOCC3)CC(=O)N(Cc3ccccc3Cl)[C@@H]2c2ccc(CO)cc2I)cc1", "cytotoxicity call": "inactive"}, {"smiles": "O=C(O)c1cncnc1N1CCCC1", "cytotoxicity call": "inactive"}, {"smiles": "COc1ccc(S(=O)(=O)Nc2ccc3c(c2)C(=O)N([C@H](C)CO)C[C@H](C)[C@@H](CN(C)C(=O)Nc2ccccc2)OCCCC[C@@H](C)O3)cc1", "cytotoxicity call": "inactive"}, {"smiles": "COc1ccccc1C#Cc1ccc2c(c1)O[C@@H](CN(C)Cc1ccncc1)[C@H](C)CN([C@@H](C)CO)S2(=O)=O", "cytotoxicity call": "active"}, {"smiles": "CN(C)N(C)C(=O)[C@@]1(Cc2ccccc2)CCCN(C(=O)[C@@H](Cc2c[nH]c3ccccc23)NC(=O)C(C)(C)N)C1", "cytotoxicity call": "inactive"}, {"smiles": "Cc1ccc(S(=O)(=O)N[C@@H]2CC[C@H](CC(=O)NCc3ccc(Cl)c(Cl)c3)O[C@H]2CO)cc1", "cytotoxicity call": "inactive"}, {"smiles": "Cc1ccc(CN)cc1Cl", "cytotoxicity call": "inactive"}, {"smiles": "COc1ccc(CN(C)C[C@H]2OCCCC[C@H](C)Oc3ccc(NS(=O)(=O)c4ccc(OC)cc4)cc3C(=O)N([C@H](C)CO)C[C@@H]2C)cc1", "cytotoxicity call": "inactive"}, {"smiles": "CCS(=O)(=O)NCC[C@H]1CC[C@H](NC(=O)Cc2ccccn2)[C@H](CO)O1", "cytotoxicity call": "inactive"}, {"smiles": "C[C@H](CO)N1C[C@H](C)[C@@H](CN(C)S(=O)(=O)c2cccs2)Oc2c(NC(=O)c3cnccn3)cccc2C1=O", "cytotoxicity call": "inactive"}, {"smiles": "CCCCCCCCCCCCCCCCCCCC(=O)N[C@H]1CC[C@@]2(C)[C@@H](C1)C[C@@H](O)[C@@H]1[C@@H]2C[C@H](O)[C@]2(C)[C@@H]([C@H](C)CCC(=O)O)CC[C@@H]12", "cytotoxicity call": "active"}, {"smiles": "COc1ccc(CN(C)C[C@H]2OCCCC[C@H](C)Oc3ccc(NC(=O)Nc4ccccc4)cc3C(=O)N([C@@H](C)CO)C[C@@H]2C)cc1", "cytotoxicity call": "inactive"}, {"smiles": "C[C@@H]1CN([C@H](C)CO)C(=O)c2cc(NC(=O)Nc3cccc4ccccc34)ccc2O[C@@H]1CN(C)C(=O)Nc1cccc2ccccc12", "cytotoxicity call": "active"}, {"smiles": "C[C@@H]1CN([C@@H](C)CO)C(=O)Cc2cc(NC(=O)Nc3ccccc3)ccc2O[C@@H]1CN(C)Cc1ccc(Oc2ccccc2)cc1", "cytotoxicity call": "active"}, {"smiles": "O=C(NCc1nc2ccccc2[nH]1)C1=C[C@@H](c2ccc(Br)cc2)C[C@@H](OCc2ccc(CO)cc2)O1", "cytotoxicity call": "inactive"}, {"smiles": "CC(C)[C@@H](CC[C@@H](C)[C@H]1CC[C@H]2[C@@H]3[C@H](O)C[C@H]4C[C@@H](NCCCNCCCCN)CC[C@]4(C)[C@H]3CC[C@]12C)OS(=O)(=O)O", "cytotoxicity call": "active"}, {"smiles": "C[C@H]1CCCCO[C@H](CN(C)C(=O)Nc2cccc3ccccc23)[C@@H](C)CN([C@@H](C)CO)C(=O)c2cc(NC(=O)c3ccncc3)ccc2O1", "cytotoxicity call": "inactive"}, {"smiles": "Cc1noc(C)c1NC(=O)N(C)C[C@H]1Oc2c(NC(=O)NC(C)C)cccc2C(=O)N([C@@H](C)CO)C[C@H]1C", "cytotoxicity call": "inactive"}, {"smiles": "C[C@H](CO)N1C[C@H](C)[C@@H](CN(C)Cc2ccc3c(c2)OCO3)Oc2cc(C#CCN(C)C)ccc2S1(=O)=O", "cytotoxicity call": "inactive"}, {"smiles": "CCCCCCc1ccc(O)cc1O", "note": "[listing 2 of 2 here]", "cytotoxicity call": "active"}, {"smiles": "C[C@@H]1CCCCO[C@H](CN(C)C(=O)CCC(F)(F)F)[C@H](C)CN([C@@H](C)CO)C(=O)c2cc(NS(=O)(=O)c3ccc(Cl)cc3)ccc2O1", "cytotoxicity call": "inactive"}, {"smiles": "C[C@H](CO)N1C[C@H](C)[C@H](CN(C)Cc2ccc(C(F)(F)F)cc2)OCCCC[C@H](C)Oc2ccc(NC(=O)Nc3ccc(C(F)(F)F)cc3)cc2C1=O", "cytotoxicity call": "inactive"}, {"smiles": "C[C@@H]1CN([C@@H](C)CO)C(=O)CCCn2nncc2CO[C@H]1CN(C)C(=O)Nc1cccc(Oc2ccccn2)c1", "cytotoxicity call": "inactive"}, {"smiles": "COc1ccccc1CNC(=O)C[C@@H]1C[C@@H]2c3cc(NC(=O)c4ccc5c(c4)OCO5)ccc3O[C@@H]2[C@H](CO)O1", "cytotoxicity call": "inactive"}, {"smiles": "C[C@H](CO)N1C[C@H](C)[C@H](CN(C)C(=O)Nc2ccc(C(F)(F)F)cc2)Oc2ccc(NC(=O)CCC(F)(F)F)cc2CC1=O", "cytotoxicity call": "inactive"}, {"smiles": "C[C@@H]1CN([C@H](C)CO)C(=O)c2cc(NC(=O)Nc3ccc(C(F)(F)F)cc3)ccc2O[C@@H](C)CCCCO[C@H]1CN(C)Cc1ccccc1", "cytotoxicity call": "active"}, {"smiles": "C[C@@H](C(=O)N(C)C[C@H]1OCc2ccccc2-c2c(n(C)c3ccccc23)C(=O)N([C@@H](C)CO)C[C@@H]1C)c1ccccc1", "cytotoxicity call": "inactive"}, {"smiles": "Cc1ccc(S(=O)(=O)N[C@H]2CC[C@@H](CC(=O)N3CCC(Cc4ccccc4)CC3)O[C@@H]2CO)cc1", "cytotoxicity call": "inactive"}, {"smiles": "CC(N)(Cc1ccc(O)c(O)c1)C(=O)O", "note": "(centres undefined) [listing 1 of 2 here]", "cytotoxicity call": "inactive"}, {"smiles": "Cc1noc(C)c1NC(=O)N(C)C[C@@H]1Oc2ncc(C#Cc3ccccc3)cc2C(=O)N([C@H](C)CO)C[C@@H]1C", "cytotoxicity call": "inactive"}, {"smiles": "Clc1ccccc1C(c1ccccc1)(c1ccccc1)n1ccnc1", "cytotoxicity call": "active"}, {"smiles": "CN1C(=O)C[C@@H]2[C@@H]1CCN2C(=O)c1ccc[nH]1", "cytotoxicity call": "inactive"}, {"smiles": "C[C@H]1CCCCO[C@@H](CN(C)S(=O)(=O)c2cn(C)cn2)[C@@H](C)CN([C@@H](C)CO)C(=O)c2cc(NC(=O)Nc3ccc(C(F)(F)F)cc3)ccc2O1", "cytotoxicity call": "active"}, {"smiles": "COCC#Cc1ccc2c(c1)O[C@@H](CN(C)S(=O)(=O)c1ccc(F)cc1)[C@@H](C)CN([C@H](C)CO)S2(=O)=O", "cytotoxicity call": "inactive"}, {"smiles": "C[C@@H](Nc1nc(=O)cc(F)[nH]1)C(=O)O", "cytotoxicity call": "inactive"}, {"smiles": "COc1cccc(C#Cc2cnc3c(c2)C(=O)N([C@@H](C)CO)C[C@H](C)[C@@H](CN(C)C(=O)C2CCC2)O3)c1", "cytotoxicity call": "inactive"}, {"smiles": "C[C@H](CO)N1C[C@H](C)[C@@H](CN(C)Cc2ccc(Oc3ccccc3)cc2)Oc2ccc(NS(=O)(=O)c3ccccc3)cc2C1=O", "cytotoxicity call": "inactive"}, {"smiles": "CCS(=O)(=O)Nc1ccc2c(c1)C(=O)N(C)C[C@@H](OC)[C@@H](C)CN(Cc1nccs1)[C@@H](C)CO2", "cytotoxicity call": "inactive"}, {"smiles": "CC(N)(Cc1ccc(O)c(O)c1)C(=O)O", "note": "(centres undefined) [listing 2 of 2 here]", "cytotoxicity call": "inactive"}, {"smiles": "Cc1ccc(S(=O)(=O)Nc2ccc3c(c2)C(=O)N([C@H](C)CO)C[C@@H](C)[C@H](CN(C)Cc2ccccc2)OCCCC[C@@H](C)O3)cc1", "cytotoxicity call": "inactive"}, {"smiles": "CCS(=O)(=O)NCC[C@@H]1CC[C@@H](NC(=O)C2CCOCC2)[C@H](CO)O1", "cytotoxicity call": "inactive"}, {"smiles": "CCCCCCc1ccc(O)cc1O", "note": "[listing 1 of 2 here]", "cytotoxicity call": "active"}, {"smiles": "Cn1nnc(NCc2ccccc2)n1", "cytotoxicity call": "inactive"}, {"smiles": "COc1ccc(S(=O)(=O)N(C)C[C@H]2Oc3ccc(NC(=O)Cc4ccccc4)cc3C(=O)N([C@H](C)CO)C[C@@H]2C)cc1", "cytotoxicity call": "active"}, {"smiles": "CC(C)(C)S(=O)N1Cc2cc(C(=O)NCc3ccc4c(c3)OCO4)nc(-c3cccc(C#CCC4CCCC4)c3)c2[C@@H]1CCO", "note": "(some centres undefined)", "cytotoxicity call": "inactive"}]}]}
